Inconclusive results are not listed. Calls of active or inactive are those of the source. Unless noted, the call rests on the fitted dose curve; in most records, active means well fitted curve in the direction sought with a large enough effect; inconclusive means small, poorly fitted or top-dose-only effect, or another doubt; inactive means no such curve, though single readings can be large; an effect the other way counts as inactive or inconclusive.
How the values were obtained:
[1] = Primary qHTS to identify inhibitors of SARS-CoV-2 cell entry (AID 1645846; calls by dose curve; further: nearly all actives have a fitted effect of over 45% in size); conditions: SARS-CoV-2 pseudovirus cell entry assay, luminescence; activity change, negative = inhibition: at 57.1 µM (top of the series) unless noted
Summary of the method: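 Luminescence readout (Bright-Glo luciferase) 48 h after pseudoparticle addition. HEK293-ACE2 cells, 1500/well; compound pre-incubation 1 h; Normalized to spike PP and bald PP.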

[2] = Primary qHTS for inhibitors of nuclear receptor binding SET domain protein 2 (NSD2) in an isogenic RCH-ACV NSD2 p.E1099K mutant (9B) (AID 1645876); further: potency means the concentration at half of the fitted maximal effect; nearly all actives have a fitted effect of over 70% in size
[3] = Primary qHTS for inhibitors of nuclear receptor binding SET domain protein 2 (NSD2) in an RCH-ACV wild type WT cells (2C) (AID 1645877); further: potency means the concentration at half of the fitted maximal effect; nearly all actives have a fitted effect of over 70% in size
[4] = target: Rap guanine nucleotide exchange factor 3 (Homo sapiens) (UniProt O95398); assay: Confirmatory qHTS for antagonist of cAMP-regulated guanine nucleotide exchange factor 3 (EPAC1) (AID 1645880);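 further: plate controls were DMSO only for no effect and full effect of the ATA control for full effect; nearly all actives have a fitted effect of over 55% in size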
Chain of Rap guanine nucleotide exchange factor 3 (Homo sapiens) (O95398 whole entry, looked up): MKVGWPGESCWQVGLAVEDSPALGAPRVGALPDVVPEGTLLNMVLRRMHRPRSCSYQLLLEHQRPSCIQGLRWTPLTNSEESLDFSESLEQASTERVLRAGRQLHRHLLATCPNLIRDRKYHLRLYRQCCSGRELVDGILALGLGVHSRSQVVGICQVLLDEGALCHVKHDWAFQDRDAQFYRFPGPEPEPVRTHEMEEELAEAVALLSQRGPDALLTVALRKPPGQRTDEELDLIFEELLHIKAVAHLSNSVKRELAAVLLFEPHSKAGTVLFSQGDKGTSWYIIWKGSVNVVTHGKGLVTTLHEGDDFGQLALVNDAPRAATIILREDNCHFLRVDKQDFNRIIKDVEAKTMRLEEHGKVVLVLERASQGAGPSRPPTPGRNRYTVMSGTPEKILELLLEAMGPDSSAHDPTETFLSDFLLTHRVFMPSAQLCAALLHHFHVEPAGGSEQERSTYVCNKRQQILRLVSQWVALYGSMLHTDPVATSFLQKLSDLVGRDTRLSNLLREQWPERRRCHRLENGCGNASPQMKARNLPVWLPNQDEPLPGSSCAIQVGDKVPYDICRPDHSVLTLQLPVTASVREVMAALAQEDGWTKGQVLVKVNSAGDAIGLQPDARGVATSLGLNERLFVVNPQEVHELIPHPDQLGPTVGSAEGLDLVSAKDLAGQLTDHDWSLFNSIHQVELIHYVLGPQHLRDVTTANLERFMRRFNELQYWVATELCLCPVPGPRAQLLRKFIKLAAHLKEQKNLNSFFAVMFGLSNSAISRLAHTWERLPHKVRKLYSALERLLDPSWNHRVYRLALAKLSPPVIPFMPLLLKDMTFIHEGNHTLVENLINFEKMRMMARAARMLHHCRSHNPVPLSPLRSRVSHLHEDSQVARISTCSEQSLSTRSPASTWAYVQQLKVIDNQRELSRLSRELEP
Summary of the method: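 Nucleotide exchange uses 100 nM EPAC1, 250 nM RAP1B-BODIPY-GDP and 50 uM GDP, with compounds in a concentration-titration series. After 5 min at room temperature, fluorescence (480 nm ex/540 nm em) is read every 5 min for 30 min. Data are normalized to control ATA and DMSO.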

[5] = target: Rap guanine nucleotide exchange factor 3 (Homo sapiens) (UniProt O95398); assay: Confirmatory qHTS for agonist of cAMP-regulated guanine nucleotide exchange factor 3 (EPAC1) (AID 1645881);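 further: EPAC1 catalysed release of BODIPY-GDP from Rap1B seen as fluorescence loss; 100% = effect of cAMP agonist control; nearly all actives have a fitted effect of over 75% in size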
[6] = target: Rap guanine nucleotide exchange factor 4 (Homo sapiens) (UniProt Q8WZA2); assay: Confirmatory qHTS for agonist of cAMP-regulated guanine nucleotide exchange factor 4 (EPAC2) (AID 1645884);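 further: nucleotide exchange releases bodipy-GDP from Rap1 and this lowers its fluorescence; on the % scale 0 is the no-effect control and ±100 the full control effect; nearly all actives have a fitted effect of over 65% in size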
Chain of Rap guanine nucleotide exchange factor 4 (Homo sapiens) (Q8WZA2 whole entry, looked up): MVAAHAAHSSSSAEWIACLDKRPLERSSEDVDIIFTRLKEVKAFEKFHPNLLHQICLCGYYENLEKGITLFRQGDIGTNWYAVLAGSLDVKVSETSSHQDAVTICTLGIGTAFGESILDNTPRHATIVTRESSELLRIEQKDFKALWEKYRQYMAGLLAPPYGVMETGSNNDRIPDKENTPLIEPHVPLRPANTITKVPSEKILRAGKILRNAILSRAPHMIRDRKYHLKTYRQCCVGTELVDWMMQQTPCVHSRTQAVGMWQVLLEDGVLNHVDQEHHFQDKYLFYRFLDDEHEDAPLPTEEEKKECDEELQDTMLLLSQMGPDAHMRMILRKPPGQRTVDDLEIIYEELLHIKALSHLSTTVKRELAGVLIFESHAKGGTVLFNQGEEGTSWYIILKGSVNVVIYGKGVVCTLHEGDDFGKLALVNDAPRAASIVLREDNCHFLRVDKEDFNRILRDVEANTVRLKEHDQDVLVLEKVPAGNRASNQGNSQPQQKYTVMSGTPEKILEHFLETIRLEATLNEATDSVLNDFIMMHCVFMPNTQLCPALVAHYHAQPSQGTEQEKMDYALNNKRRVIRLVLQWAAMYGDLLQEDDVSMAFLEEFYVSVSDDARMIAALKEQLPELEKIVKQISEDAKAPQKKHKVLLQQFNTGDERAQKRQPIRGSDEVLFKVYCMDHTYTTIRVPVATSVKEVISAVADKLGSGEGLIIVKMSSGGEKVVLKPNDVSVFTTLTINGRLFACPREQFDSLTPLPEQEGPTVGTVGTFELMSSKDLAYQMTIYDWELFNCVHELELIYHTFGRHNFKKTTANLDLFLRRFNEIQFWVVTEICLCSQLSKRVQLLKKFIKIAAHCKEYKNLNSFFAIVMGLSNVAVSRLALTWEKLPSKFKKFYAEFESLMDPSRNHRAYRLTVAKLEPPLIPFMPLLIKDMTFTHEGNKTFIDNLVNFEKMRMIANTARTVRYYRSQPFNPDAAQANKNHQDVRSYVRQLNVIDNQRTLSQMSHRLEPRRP

[7] = target: Rap guanine nucleotide exchange factor 4 (Homo sapiens) (UniProt Q8WZA2); assay: Confirmatory qHTS for antagonist of cAMP-regulated guanine nucleotide exchange factor 4 (EPAC2) (AID 1645885); further: on the % scale 0 is the no-effect control and ±100 the full control effect; nearly all actives have a fitted effect of over 25% in size
[8] = target: Rap guanine nucleotide exchange factor 3 (Homo sapiens) (UniProt O95398); assay: Counterscreen qHTS for antagonist of cAMP-regulated guanine nucleotide exchange factor 3 (EPAC1) (AID 1645888);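 further: fluorescence loss as bound BODIPY-GDP is released from Rap1B; % of control where 0% means no effect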
Summary of the method: (§1)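 Rap1B-BODIPY-GDP 250 nM + GDP 50 uM; cpds 7-pt, final 9.74 nM–152 uM (activator mode) or from 7.32 nM upwards (inhibitor mode); RT; FI 480/540 nm at 5 and 30 min, then ± cAMP, reread.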

[9] = target: Rap guanine nucleotide exchange factor 3 (Homo sapiens) (UniProt O95398); assay: Counterscreen qHTS for agonist of cAMP-regulated guanine nucleotide exchange factor 3 (EPAC1) (AID 1645889); further: % of control where 0% means no effect; nearly all actives have a fitted effect of over 40% in size
Summary of the method: as §1

COc1nc(N)nc2c1ncn2C1OC(CO)C(O)C1O (stereo not given)
1.29%: activity change, negative = inhibition [1]

Cc1sc2c(c1C)C(c1ccc(Cl)cc1)=NC(CC(N)=O)c1nnc(C)n1-2 (stereo not given)
active: Potency [2] 0.105 µM | Potency [3] 0.132 µM
-23.3%: activity change, negative = inhibition [1]

CCN1C(=O)C(=C/C=C/c2ccco2)C(=O)N(CC)C1=S
inactive: Potency [4] | Potency [5] | Potency [6] | Potency [7] | outcome [8]

COc1ccc(OCC(=O)N2CCN(CC3CC4C=CC3C4)CC2)cc1 (stereo not given)
inactive: Potency [4] | Potency [5] | activation [6] 6.59% [at 17.1 µM, percent relative to cAMP agonist control] | activity change, negative = inhibition [7] 6.27% [at 12.7 µM] | activity change, negative = inhibition [8] -7.66% [at 30.8 µM] | activation [9] 5.29% [at 30.8 µM]

From PubChem BioAssay (NCATS)
